In PubChem BioAssay (NCI):
About 83,000 compounds went through this panel and 20% of them were active in at least one assay; those are over-represented in the sample as a whole.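 48-hour exposure, single concentration, 96-well plates; percent growth endpoint where 0 means no net growth. Active: below 10.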 Active and inactive are the calls of the source.

system: HL-60(TB) leukemia; test: NCI-60 one-dose screen, 48 h (100 = growth as untreated, 0 = no growth, -100 = all killed); settings: 10 µM unless noted

| Compound | growth |
| --- | --- |
| COc1cc2cc(C(=O)N3C[C@@H](CCl)c4c3cc(OC(=O)N3CCN(C)[C@@H]5CSSC[C@H]53)c3ccccc43)[nH]c2c(OC)c1OC | -43.4% (active) |
| O=C(/C=C/c1ccc(Cl)cc1)c1nc2ccccc2n1Cc1ccc(F)cc1 | -2.58% (active) |
| CC[C@]12C=CCN3CC[C@@]4(c5ccc(OC)cc5N(C)[C@H]4[C@@](O)(C(=O)OC)[C@@H]1OC(=O)CCC[P+](C1CCCCC1)(C1CCCCC1)C1CCCCC1)[C@@H]32 | -37.1% (active) |
| CC(=O)Oc1ccccc1C(=O)NC([Se])=NC1CCCCC1 | 7.53% (active) |
| CCOP(=O)(CC(F)(F)C(F)(F)F)OCC | 17.2% (inactive) |
| CC(C)C[C@H](NC(=O)CNC(=O)C[C@H]1O[C@@H]2OC3(C)CC[C@H]4[C@H](C)CC[C@@H]([C@H]1C)[C@@]24OO3)B(O)O | 0.92% (active) |
| C[C@H]1[C@@H](Oc2ccc(-c3cn(-c4ccnc5cc(Cl)ccc45)nn3)cc2)O[C@@H]2OC3(C)CC[C@H]4[C@H](C)CC[C@@H]1[C@@]24OO3 | 6.05% (active) |
| C[C@H]1[C@H](OC(=O)CCC(=O)N(CCCc2cn(-c3ccc([N+](=O)[O-])cc3)nn2)CCNc2ccnc3cc(Cl)ccc23)O[C@@H]2OC3(C)CC[C@H]4[C@H](C)CC[C@@H]1[C@@]24OO3 | -24.2% (active) |
| COc1cc2cc(C(=O)N3C[C@@H](CCl)c4c3cc(OC(=O)N3CCN(C)[C@@H]5CSSC[C@@H]53)c3ccccc43)[nH]c2c(OC)c1OC | 1.55% (active) |
| COc1cc2cc(C(=O)N3C[C@@H](CCl)c4c3cc(OC(=O)N3CCN(C(=O)CCC(=O)N5CCN(C)CC5)[C@@H]5CSSC[C@@H]53)c3ccccc43)[nH]c2c(OC)c1OC | -37.6% (active) |
| COC(=O)c1ccc(-n2cc(CCCN(CCNc3ccnc4cc(Cl)ccc34)C(=O)CCC(=O)O[C@@H]3O[C@@H]4OC5(C)CC[C@H]6[C@H](C)CC[C@@H]([C@H]3C)[C@@]46OO5)nn2)cc1 | -30.7% (active) |
| O=C([Se]C1C=CCCC1)c1ccc(C(=O)[Se]C2C=CCCC2)s1 (stereo not given) | 1.11% (active) |
| O=C(/C=C/c1cccc(Br)c1)c1nc2ccccc2n1Cc1ccc(F)cc1 | 3.12% (active) |
| CC[C@]12C=CCN3CC[C@@]4(c5ccc(OC)cc5N(C)[C@H]4[C@@](O)(C(=O)OC)[C@@H]1OC(=O)CCC[P+](c1ccc(C)cc1)(c1ccc(C)cc1)c1ccc(C)cc1)[C@@H]32 | -47.5% (active) |
| O=C(NC([Se])=NC1CCCCC1)c1ccccc1 | 16% (inactive) |
| O=C(/C=C/c1ccccc1)c1nc2ccccc2n1Cc1ccc(Br)cc1 | -14.4% (active) |
| C=CC[Se]C(=O)c1cncc(C(=O)[Se]CC=C)c1 | -26.2% (active) |
| COc1ccc(OC)c(/C=C/C(=O)c2nc3ccccc3n2Cc2ccc(F)cc2)c1 | -11.3% (active) |
| O=C(/C=C/c1ccc(F)cc1)c1nc2ccccc2n1Cc1ccc(Br)cc1 | -21.8% (active) |
| CC[C@]12C=CCN3CC[C@@]4(c5ccc(OC)cc5N(C)[C@H]4[C@@](O)(C(=O)OC)[C@@H]1OC(=O)CCCC[P+](c1ccc(C)cc1)(c1ccc(C)cc1)c1ccc(C)cc1)[C@@H]32 | -42.2% (active) |
| CC(C)N=C([Se])NC(=O)c1cccs1 | 56% (inactive) |
| Cc1ccc2[nH]c(=S)n(-c3ccc(F)cc3)c(=O)c2c1 | 118% (inactive) |
| C#CC[Se]C(=O)c1ccc2n[se]nc2c1 | 1.82% (active) |
| CC1=C(COCCOC(=O)c2ccc(S(=O)(=O)F)cc2)C2=C(C)C3(CC3)[C@@](C)(O)C(=O)C2=C1 | -22.9% (active) |
| CC12CCC3(CCC(=O)NCCCNc4ccnc5cc(Cl)ccc45)[C@@](C)(OO[C@]3(C)O1)O2 | 14.9% (inactive) |
| O=C(/C=C/c1ccc(Br)cc1)c1nc2ccccc2n1Cc1ccc(Br)cc1 | -13.2% (active) |
| COC(=O)CCn1c(-c2ccc(-n3cc(-c4ccc(O[C@H]5O[C@@H]6OC7(C)CC[C@H]8[C@H](C)CC[C@@H]([C@H]5C)[C@@]68OO7)cc4)nn3)cc2)nc2ccccc21 | -3.65% (active) |
| N#C[Se]CC(=O)Nc1cccc(C(F)(F)F)c1 | 0.147% (active) |
| CCC[Se]C(=O)c1ccc(C(=O)[Se]CCC)s1 | -26.7% (active) |
| C[C@H]1[C@@H](CC(=O)N[C@@H](Cc2coc3ccccc23)B(O)O)O[C@@H]2OC3(C)CC[C@H]4[C@H](C)CC[C@@H]1[C@@]24OO3 | -4.67% (active) |
